Experimental data reported in PubChem BioAssay (Tox21).
Records with an inconclusive call do not appear. Calls of active or inactive are those of the source. Unless noted, calls follow the shape of the full dose curve.

Legend:
[1] = Nuclear factor erythroid 2-related factor 2/antioxidant responsive element (Nrf2/ARE) small molecule agonists: qHTS cell viability counter screen in human keratinocytes (AID 1919968; active = well fitted curve in the direction sought with a large enough effect in the repeat runs; an effect the other way counts as inactive or inconclusive; also: nearly all actives have a fitted effect of over 55% in size)
In short: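 Seed 1,500 KeratinoSens cells per well, then incubate 5 h at 37 C/5% CO2. Add compounds in DMSO and incubate 23 h. Add CellTiter-Fluor, wait 1 h and read fluorescence.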

[2] = target: Gonadotropin-releasing hormone receptor (Homo sapiens) (UniProt P30968); assay: Human gonadotropin-releasing hormone receptor (GnRHR) small molecule agonists, calcium flux assay in GnRHR-HEK293 cells (AID 1920063); also: nearly all actives have a fitted effect of over 35% in size
In short: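 Cells: HEK293 stably expressing human GnRHR. Steps: overnight (18 h) culture, 1 h calcium dye loading at 37 C, compound addition, kinetic fluorescence read at 480/540 nm. Each compound tested at 15 concentrations in triplicate.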

[3] = G protein-coupled receptor (GPCR) small molecule agonists, calcium flux assay: HEK293 wild type cell line counter screen (AID 1920065)
In short: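 Counter-screen of the Tox21 10K library for non-specific calcium release: dye-loaded cells received compounds in DMSO and were monitored by kinetic fluorescence (480/540 nm, 3 min). Fifteen concentrations, run in triplicate.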

[4] = p53 small molecule agonists, cell-based qHTS assay with rat liver microsomes (AID 1963578)
In short: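 Agonist mode in p53RE-bla reporter cells, with compounds co-incubated 16 h at 37 C alongside 0.5 mg/mL rat liver microsomes and 0.5 mg/mL NADPH (final), followed by a 2 h LiveBLAzer detection step.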

[5] = p53 small molecule agonists, cell-based qHTS assay: qHTS cell viability counter screen (AID 1963581); also: nearly all actives have a fitted effect of over 45% in size
In short: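 Cells: HCT-116 with p53 response element-driven beta-lactamase. Treatment: 16 h, 37 C, compounds in DMSO. Read: CellTiter-Glo luminescence after 30 min RT.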

[6] = p53 small molecule agonists, cell-based qHTS assay (AID 1963582; active = well fitted activation curve with a large enough effect in the signal ratio in the repeat runs, not every such curve was filed as active; the % refers to the signal ratio)
In short: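 Quantitative HTS in p53RE-bla cells: after a 5 h settling period, compounds delivered in DMSO were left on cells for 16 h at 37 C, and reporter induction was measured as fluorescence following 2 h substrate loading.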

[7] = target: 5-hydroxytryptamine receptor 2A (Homo sapiens) (UniProt P28223); assay: 5-hydroxytryptamine receptor 2A (HTR2A) small molecule agonists, cell-based qHTS assay (AID 1963587); also: nearly all actives have a fitted effect of over 30% in size
In short: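 CHO cells stably expressing human HTR2A, plated 18 h, loaded with calcium dye 1 h at 37 C. Agonist mode: compounds added and intracellular calcium fluorescence recorded kinetically for 2 min at 1 sec intervals.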

[8] = target: Muscarinic acetylcholine receptor M1 (Homo sapiens) (UniProt P11229); assay: Cholinergic receptor muscarinic 1 (CHRM1) small molecule antagonists, cell-based qHTS assay (AID 1963588); also: nearly all actives have a fitted effect of over 40% in size
In short: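 CHRM1-CHO calcium-flux assay, antagonist mode. Cells were seeded 18 h, dye-loaded 1 h at 37 C and given compound for 5 min at RT, then acetylcholine was added at 50nM. FDSS fluorescence was read 3 min; 15 concentrations, three runs.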

[9] = target: Muscarinic acetylcholine receptor M1 (Homo sapiens) (UniProt P11229); assay: Cholinergic receptor muscarinic 1 (CHRM1) small molecule agonists, cell-based qHTS assay (AID 1963589); also: nearly all actives have a fitted effect of over 35% in size
In short: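 Agonist-mode qHTS in CHO cells stably carrying human muscarinic M1. Intracellular calcium is tracked by fluorescence every second after compound transfer; each compound runs at 15 concentrations in three independent runs.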

[10] = cAMP Responsive Elements (CRE) small molecule agonists, cell-based qHTS assay (AID 1963590)
In short: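 Agonist mode qHTS in CRE-bla HEK 293T cells: compounds dosed from DMSO for 3 h at 37 C/5% CO2, followed by LiveBLAzer B/G FRET substrate for 2 h at room temperature.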

[11] = cAMP Responsive Elements (CRE) small molecule antagonists, cell-based qHTS assay (AID 1963591; active = well fitted inhibition curve with a large enough effect in the signal ratio in the repeat runs, not every such curve was filed as active; the % refers to the signal ratio)
In short: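 Antagonist mode: test compounds are co-incubated with the adenylyl cyclase activator NKH477 (0.25 uM final) on CRE-bla HEK293T cells for 3 h at 37 °C, followed by LiveBLAzer substrate loading.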

[12] = target: Beta-2 adrenergic receptor (Homo sapiens) (UniProt P07550); assay: Adrenergic beta2 receptor (ADRB2) small molecule antagonists, cell-based qHTS assay (AID 1963592); also: series mostly up to about 92 µM; nearly all actives have a fitted effect of over 50% in size
In short: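 Cells (CHO, stable ADRB2 overexpression) incubated 18-20hr at 37C; compounds added from DMSO; agonist mix (1nM isoproterenol, 100uM IBMX, 25uM Ro-20-1724) added; 0.5hr RT; d2-cAMP and anti-cAMP-cryptate added; 1hr RT; 665/615 nm read.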

[13] = target: D(2) dopamine receptor (Homo sapiens) (UniProt P14416); assay: Dopamine D2 receptor (DRD2) small molecule agonists, cell-based qHTS assay (AID 1963594); also: nearly all actives have a fitted effect of over 35% in size
In short: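 HEK293 cells stably expressing human DRD2, pre-treated with PDE inhibitor Ro20-1724 (0.1 mM final) and compound 10 min at room temperature, then stimulated with NKH477 (200nM […]) for 30 min. cAMP read by HTRF (665/620 nm).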

[14] = target: D(2) dopamine receptor (Homo sapiens) (UniProt P14416); assay: Dopamine D2 receptor (DRD2) small molecule antagonists, cell-based qHTS assay (AID 1963595; active = well fitted inhibition curve with a large enough effect in the signal ratio in the repeat runs, with a control signal flat; the % refers to the signal ratio)
In short: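 Stable D2 receptor HEK293 line, 24 h after seeding. Compound preincubated 10 min, then quinpirole (12 nM) with forskolin analogue NKH477 (200 nM), 30 min, room temperature. Detection by time-resolved FRET of cAMP.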

[15] = target: KiSS-1 receptor (Homo sapiens) (UniProt Q969F8); assay: Human kisspeptin (KISS1R) small molecule agonists, calcium flux assay in KISS1R-HEK293 cells (AID 1920064; active = well fitted curve in the direction sought with a large enough effect in the repeat runs; an effect the other way counts as inactive or inconclusive)
In short: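 Cells plated and incubated 18 h; dye added, 1 h at 37 C; compounds in DMSO pinned in; signal read at 480/540 nm every second for 3 min. Each compound tested at 15 concentrations in triplicate.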

[16] = p53 small molecule agonists, cell-based qHTS assay with rat liver microsomes: qHTS cell viability counter screen (AID 1963580); also: nearly all actives have a fitted effect of over 45% in size
In short: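 Viability is assessed in parallel with the p53 reporter read: HCT-116 p53RE-bla cells receive compounds plus rat microsomes and NADPH (0.5 mg/mL final apiece), incubate 16 h at 37 C, and then CellTiter-Glo luminescence is recorded.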

[17] = target: 5-hydroxytryptamine receptor 2A (Homo sapiens) (UniProt P28223); assay: 5-hydroxytryptamine receptor 2A (HTR2A) small molecule antagonists, cell-based qHTS assay (AID 1963586); also: nearly all actives have a fitted effect of over 45% in size
In short: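 Antagonist-mode intracellular calcium assay: DOI (4 nM) added after 5 min compound pre-incubation at room temperature to dye-loaded HTR2A-CHO cells. Fluorescence followed for 3 min, sampled every second.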

[18] = target: Beta-2 adrenergic receptor (Homo sapiens) (UniProt P07550); assay: Adrenergic beta2 receptor (ADRB2) small molecule agonists, cell-based qHTS assay (AID 1963593);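 also: CHO cells stably overexpressing human ADRB2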
In short: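 CHO cells stably over-expressing ADRB2 were plated overnight at 37C, then dosed with compounds plus a stimulation mix containing 100uM IBMX and 25uM Ro-20-1724 for 0.5hr at room temperature. cAMP was measured by HTRF competition, 1hr.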

[19] = p53 small molecule agonists, cell-based qHTS assay with human liver microsomes (AID 1963577);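 also: p53 response element beta-lactamase reporter cells with liver microsomes plus NADPH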
In short: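 In this qHTS, p53 response-element beta-lactamase cells receive test compound together with a microsome/NADPH activating system (0.5 mg/mL final each) and are incubated 16 h at 37 C before LiveBLAzer fluorescence detection.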

[20] = p53 small molecule agonists, cell-based qHTS assay with human liver microsomes: qHTS cell viability counter screen (AID 1963579); also: nearly all actives have a fitted effect of over 45% in size
In short: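 Metabolically activated exposure: compounds, human liver microsomes and NADPH (0.5 mg/mL final apiece) were added to p53RE-bla cells seeded 5 h earlier, left 16 h at 37 C, and then assessed for viability by CellTiter-Glo luminescence.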
% is scaled to controls: 0 for no effect and ±100 for the full control effect.

Chain of Beta-2 adrenergic receptor (Homo sapiens) (P07550 whole entry, looked up): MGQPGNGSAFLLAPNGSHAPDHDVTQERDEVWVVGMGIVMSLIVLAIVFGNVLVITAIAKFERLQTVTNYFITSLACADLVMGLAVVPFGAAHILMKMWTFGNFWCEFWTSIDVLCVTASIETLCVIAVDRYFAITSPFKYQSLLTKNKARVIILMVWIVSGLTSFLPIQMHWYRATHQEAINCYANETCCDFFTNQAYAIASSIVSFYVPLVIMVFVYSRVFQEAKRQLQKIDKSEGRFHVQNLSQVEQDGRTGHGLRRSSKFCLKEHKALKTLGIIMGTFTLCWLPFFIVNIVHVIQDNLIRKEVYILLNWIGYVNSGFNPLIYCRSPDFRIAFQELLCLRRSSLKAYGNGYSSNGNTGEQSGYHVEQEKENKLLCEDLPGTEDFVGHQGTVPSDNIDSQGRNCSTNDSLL
Chain of D(2) dopamine receptor (Homo sapiens) (P14416 whole entry, looked up): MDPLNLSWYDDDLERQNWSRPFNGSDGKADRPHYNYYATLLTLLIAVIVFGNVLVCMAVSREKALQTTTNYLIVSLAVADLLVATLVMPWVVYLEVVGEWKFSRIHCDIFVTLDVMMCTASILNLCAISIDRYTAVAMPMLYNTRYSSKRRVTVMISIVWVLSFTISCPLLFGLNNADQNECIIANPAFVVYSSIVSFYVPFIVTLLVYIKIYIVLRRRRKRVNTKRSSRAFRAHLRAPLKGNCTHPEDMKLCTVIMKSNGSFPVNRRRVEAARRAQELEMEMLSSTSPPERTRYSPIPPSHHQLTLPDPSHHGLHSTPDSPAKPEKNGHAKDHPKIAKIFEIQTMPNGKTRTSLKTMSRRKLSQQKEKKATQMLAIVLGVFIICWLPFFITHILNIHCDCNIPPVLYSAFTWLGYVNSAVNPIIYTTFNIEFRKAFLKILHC
Chain of Gonadotropin-releasing hormone receptor (Homo sapiens) (P30968 whole entry, looked up): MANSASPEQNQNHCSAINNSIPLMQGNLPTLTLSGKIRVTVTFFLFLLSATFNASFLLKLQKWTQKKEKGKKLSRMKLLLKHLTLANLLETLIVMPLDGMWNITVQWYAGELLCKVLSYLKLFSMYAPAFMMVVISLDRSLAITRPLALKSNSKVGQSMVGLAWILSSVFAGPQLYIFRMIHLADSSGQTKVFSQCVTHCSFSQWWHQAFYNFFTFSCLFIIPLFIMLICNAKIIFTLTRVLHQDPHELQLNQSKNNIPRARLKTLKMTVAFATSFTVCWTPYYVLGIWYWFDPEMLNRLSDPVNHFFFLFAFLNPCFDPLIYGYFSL
Chain of Muscarinic acetylcholine receptor M1 (Homo sapiens) (P11229 whole entry, looked up): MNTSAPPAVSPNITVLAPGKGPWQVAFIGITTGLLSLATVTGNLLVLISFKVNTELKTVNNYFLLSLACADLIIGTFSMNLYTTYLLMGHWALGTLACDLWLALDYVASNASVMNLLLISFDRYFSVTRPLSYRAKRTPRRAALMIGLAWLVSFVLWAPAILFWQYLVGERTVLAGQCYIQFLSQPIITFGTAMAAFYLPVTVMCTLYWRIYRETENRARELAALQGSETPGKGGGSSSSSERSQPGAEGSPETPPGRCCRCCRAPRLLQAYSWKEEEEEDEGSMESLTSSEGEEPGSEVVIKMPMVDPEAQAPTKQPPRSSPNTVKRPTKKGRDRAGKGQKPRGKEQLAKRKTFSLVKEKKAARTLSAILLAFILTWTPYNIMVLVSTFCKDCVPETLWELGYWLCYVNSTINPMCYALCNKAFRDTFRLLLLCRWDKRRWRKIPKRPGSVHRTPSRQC
Chain of 5-hydroxytryptamine receptor 2A (Homo sapiens) (P28223 whole entry, looked up): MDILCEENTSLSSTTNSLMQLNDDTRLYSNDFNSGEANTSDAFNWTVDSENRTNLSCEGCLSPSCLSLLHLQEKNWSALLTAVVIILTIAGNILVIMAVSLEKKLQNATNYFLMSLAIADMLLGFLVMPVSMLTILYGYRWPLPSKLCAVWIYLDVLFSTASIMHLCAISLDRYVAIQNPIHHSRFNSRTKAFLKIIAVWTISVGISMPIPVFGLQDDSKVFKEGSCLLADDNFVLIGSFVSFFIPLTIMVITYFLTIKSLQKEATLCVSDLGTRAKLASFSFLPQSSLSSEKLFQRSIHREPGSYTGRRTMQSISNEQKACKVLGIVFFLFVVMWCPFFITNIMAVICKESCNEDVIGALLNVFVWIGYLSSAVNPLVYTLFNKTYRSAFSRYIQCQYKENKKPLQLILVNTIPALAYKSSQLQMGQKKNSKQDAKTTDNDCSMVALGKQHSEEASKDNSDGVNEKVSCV
Chain of KiSS-1 receptor (Homo sapiens) (Q969F8 whole entry, looked up): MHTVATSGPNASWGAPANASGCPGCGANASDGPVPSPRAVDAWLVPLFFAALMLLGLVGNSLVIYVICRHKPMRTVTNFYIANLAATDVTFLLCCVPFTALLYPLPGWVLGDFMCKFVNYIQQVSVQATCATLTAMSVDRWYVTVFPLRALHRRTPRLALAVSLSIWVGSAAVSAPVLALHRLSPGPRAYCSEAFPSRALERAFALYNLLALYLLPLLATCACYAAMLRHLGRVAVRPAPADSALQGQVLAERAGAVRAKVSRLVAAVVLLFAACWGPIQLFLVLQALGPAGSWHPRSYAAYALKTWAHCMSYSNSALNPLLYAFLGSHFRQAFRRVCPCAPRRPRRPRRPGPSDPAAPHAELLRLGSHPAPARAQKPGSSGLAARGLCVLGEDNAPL

COC(=O)c1ccccc1S(=O)(=O)NC(=O)N(C)c1nc(C)nc(OC)n1
inactive: Potency [1] | Potency [2] | Potency [3] | Potency [4] | Potency [5] | Potency [6] | Potency [7] | Potency [8] | Potency [9] | Potency [10] | Potency [11] | Potency [12] | Potency [13] | Potency [14]

Cc1cc(C)c(C2=C(OC(=O)CC(C)(C)C)C3(CCCC3)OC2=O)c(C)c1
inactive: Potency [1] | Potency [15] | Potency [16] | Potency [5] | Potency [17] | Potency [7] | Potency [8] | Potency [9] | Potency [10] | Potency [11] | Potency [12] | Potency [18] | Potency [13] | Potency [14]

Cc1nc(N)nc(N)n1
inactive: Potency [2] | Potency [15] | Potency [3] | Potency [19] | Potency [4] | Potency [20] | Potency [16] | Potency [5] | Potency [6] | Potency [7] | Potency [9] | Potency [10] | Potency [11] | Potency [12] | Potency [13]

O.O.O.O.O.O.O.O=S(=O)([O-])[O-].[Co+2]
inactive: Potency [1] | Potency [3] | Potency [20] | Potency [16] | Potency [5] | Potency [7] | Potency [8] | Potency [9] | Potency [10] | Potency [11] | Potency [12] | Potency [13] | Potency [14]

CC(C)(C)c1cc(O)ccc1O
inactive: Potency [2] | Potency [15] | Potency [3] | Potency [19] | Potency [4] | Potency [20] | Potency [16] | Potency [5] | Potency [6] | Potency [17] | Potency [7] | Potency [8] | Potency [9] | Potency [10] | Potency [11] | Potency [12] | Potency [14]

CC1CCCC1
inactive: Potency [1] | Potency [19] | Potency [4] | Potency [20] | Potency [16] | Potency [5] | Potency [6]

Clc1cc2c(cc1Cl)Oc1cc(Cl)c(Cl)cc1O2
inactive: activity change [2] 1.13% [at 0.217 µM, stronger effect = higher value] | activation [15] -3.37% [at 0.29 µM] | activation [3] 0.634% [at 0.217 µM] | activation [19] 0.165% [at 0.249 µM] | activation [4] -1.51% [at 0.249 µM] | activity change, negative = cytotoxicity [20] -6.87% [at 0.249 µM] | activity change, negative = cytotoxicity [16] 0.149% [at 0.249 µM] | activity change, negative = cytotoxicity [5] 1.19% [at 0.249 µM] | activity change, negative = inhibition [11] -0.651% [at 0.349 µM] | activation [13] 0.882% [at 0.349 µM] | activity change, negative = inhibition [14] -6.33% [at 0.348 µM]
